Assay results reported in PubChem BioAssay (EPA / NIEHS).
Inconclusive results are not listed. Calls of active or inactive are those of the source. How the source made its calls: active means hit-call score of the fitted dose curve at least 0.9, where 1 is the maximum; inconclusive means response in the unintended direction; inactive means score below 0.9.

assay: Tanguay_ZF_120hpf_BRAI_legacy: (Legacy) Oregon State University Tanguay Lab 120 Hour Post-fertilization zebrafish Assay for Brain Malformation (AID 2283641)
Description: Tanguay_ZF_120hpf_legacy is a whole embryo, multiplexed endpoint assay using zebrafish larvae exposed for 120 hours post fertilization on a 96-well plate.Tanguay_ZF_120hpf_BRAI_legacy is one of one assay component(s) measured or calculated from the Tanguay_ZF_120hpf_legacy assay. It is designed to make measurements of zebrafish development as detected with brightfield microscopy of developing zebrafish embryos.Data from the assay component Tanguay_ZF_120hpf_BRAI_legacy was analyzed into 1 assay endpoints. This assay endpoint, Tanguay_ZF_120hpf_BRAI_legacy, was analyzed in the positive analysis fitting direction relative to DMSO as the negative control and baseline of activity. Using a type of morphology reporter, gain-of-signal activity can be used to understand changes in developmentals as they relate to the whole embryo. To generalize the intended target to other relatable targets, this assay endpoint is annotated to the zebrafish development intended target family, where the subfamily is brain morphogenesis.
Zebrafish husbandry: Tropical 5D wild-type adult zebrafish were housed in at an approximate density of 1000 per 100 gallon tank at the Sinnhuber Aquatic Research Laboratory, Oregon State University, Corvallis, OR. Each tank was kept at standard laboratory conditions of 28C on a 14-h light/10-h dark photoperiod in fish water consisting of reverse osmosis water supplemented with a commercially available salt (Instant Ocean). Spawning funnels were placed into the tanks the night prior, and embryos were collected and staged. […] Ten microliters of each row of dilution plate 2 was added to 2 exposure plates. The final DMSO concentration used was 0.64% (vol/vol). Thirty-two embryos were also exposed to 5uM trimethyltin chloride (positive control). Plates were sealed to prevent evaporation and foil covered to reduce light exposure and kept in a 28C incubator. Embryos were statically exposed until 120 hpf. At 24 hpf, embryos were assessed for photomotor response using a custom photomotor response analysis tool (PRAT) and for developmental toxicity endpoints (MO24: mortality at 24 hpf, DP: developmental progression, SM: spontaneous movement, and NC: notochord distortion). At 120 hpf, locomotor activity was measured using Viewpoint Zebralab and assessed for 18 endpoints. Zebrafish acquisition and analysis program (ZAAP), a custom program designed to inventory, acquire, and manage zebrafish data, was used to collect developmental endpoints as either present or absent (i.e., binary responses were recorded). If mortality occurred for an embryo (at either 24 or 120 hpf), the non-mortality endpoints were not measured.

Row | SMILES | outcome | AC50
1 | Cc1oc2c(NC(=O)c3c(Cl)cccc3Cl)cccc2c1C(C)(C)O | inactive | –
2 | CN(C[C@@H](CC[N+]12CCC(C3CCCCC3)(CC1)CC2)c1ccc(Cl)c(Cl)c1)C(=O)c1cc(C(F)(F)F)cc(C(F)(F)F)c1 | inactive | –
3 | c1ccc2ccccc2c1 | inactive | –
4 | CCO[Si](CCCNC(N)=O)(OCC)OCC | inactive | –
5 | Cc1cc2c(cc1C(F)(F)F)N(C(=O)Nc1ccc(Oc3cccnc3C)nc1)CC2 | inactive | –
6 | O=C(O)Cc1cc(I)c(Oc2ccc(O)c(I)c2)c(I)c1 | inactive | –
7 | CC(C)(c1cc(Br)c(O)c(Br)c1)c1cc(Br)c(O)c(Br)c1 | inactive | –
8 | Cc1ncc(CO)c(CO)c1O | inactive | –
9 | Cc1ccc2oc(CN(Cc3ccccc3)C(=O)Nc3c(F)cc(F)cc3F)c(-c3ccc(Cl)cc3)c2c1 | inactive | –
10 | CCCCOC(=O)CC(CC(=O)OCCCC)(OC(C)=O)C(=O)OCCCC | inactive | –
11 | CN1C(=O)CC[C@H]1c1cccnc1 | inactive | –
12 | COc1ccc2cc(S(=O)(=O)N[C@H](CC(=O)N[C@H](Cc3ccc(CN4[C@H](C)CCC[C@@H]4C)cc3)C(=O)N(C)C(C)C)c3ccc4c(c3)OCO4)ccc2c1 | inactive | –
13 | COc1cccc([C@H](O)C2CCN(CCc3ccc(F)cc3)CC2)c1OC | inactive | –
14 | Cc1c2ccccc2c(C)c2c1ccc1ccccc12 | inactive | –
15 | CCOC(=O)O[C@H](C)OC(=O)c1ccc2c(c1)cc(C(=O)NC1CCN(C(C)C)CC1)n2Cc1cc(-c2ccc(Cl)s2)on1 | inactive | –
16 | O=C(Nc1ccc(Cl)cc1)Nc1ccc(Cl)c(Cl)c1 | inactive | –
17 | O=CCCCC=O | inactive | –
18 | CCCCCc1ccc(N)cc1 | inactive | –
19 | Oc1ccc2ccccc2c1 | – | 10.3 µM (active)
20 | CCCCCCCCCCCO | inactive | –

Row | SMILES | outcome | AC50
21 | COCC(C)OCC(C)OCC(C)O (stereo not given) | inactive | –
22 | CCCCCCCCCC(=O)O | inactive | –
23 | Clc1ccccc1C(c1ccccc1)(c1ccccc1)n1ccnc1 | – | 87.3 µM (active)
24 | OCCO | inactive | –
25 | CC[C@@H]1C[C@H](N(Cc2cc(C(F)(F)F)cc(C(F)(F)F)c2)C(C)=O)c2cc(C(F)(F)F)ccc2N1C(=O)OC(C)C | inactive | –
26 | O=C=NCCCCCCN=C=O | inactive | –
27 | O=C1c2ccccc2C(=O)N1CCc1noc(-c2ccc(CN3CCCCCC3)s2)n1 | inactive | –
28 | CC1(C)NC(=O)N(c2ccc([N+](=O)[O-])c(C(F)(F)F)c2)C1=O | inactive | –
29 | CCCC(=O)OCCC(C)C | inactive | –
30 | O=C1CCC(C2CCCCC2)CC1 | inactive | –
31 | CCN(Cc1cccnc1)C(=O)c1cccc(Cl)c1[C@]1(C)C(=O)N(Cc2ccc(OC)cc2OC)c2ccc(Cl)cc21 | inactive | –
32 | CC(C)(C)c1cc(/C=C2\SC(N)=NC2=O)cc(C(C)(C)C)c1O | inactive | –
33 | CC(C)(C)c1csc(-c2cc3cc(OCc4ccccc4CC(=O)O)ccc3o2)n1 | inactive | –
34 | CCCCCCCCCCCCO | inactive | –
35 | Cc1ccc(C(C)C)cc1 | inactive | –
36 | NCc1cccc(C2CCN(C(=O)c3ccc(C#Cc4ccccc4F)o3)CC2)c1 | inactive | –
37 | CC(C)(O)c1ccc(CNC(=O)c2cccnc2Oc2ccc3nonc3c2)cc1 | inactive | –
38 | c1ccc2n[nH]nc2c1 | inactive | –
39 | O=C1O[C@H]([C@@H](O)CO)C(O)=C1O | inactive | –
40 | CCCCCCCCCCCC[N+](C)(C)C | inactive | –
